Bioassay records as filed in PubChem BioAssay.
Exocytosis inh: lytic granule exocytosis inhibition; TALL-104 LAMP-1 surface exposure, flow cytometry; cells stimulated with thapsigargin and PMA; inhibition, % at 10 µM; actives 0.66% (n = 360,000);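 active = inhibition above about 55%, limit read from the data; inconclusive = no clear call, values can overlap the other calls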
Myeloid diff 2: compounds promoting myeloid differentiation; ER-HoxA9 myeloid progenitors, lysozyme-GFP differentiation, flow cytometry; calls only at 10 µM; actives 1% (n = 360,000);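 active = normalized GFP-positive differentiation at or above the plate's own cutoff, the solvent-only control mean plus 3 SD; inconclusive = no clear call, values can overlap the other calls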;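 note: cells exposed to compound for four days before flow analysis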
ABCB6 inh MLPCN: inhibitors of human ABC transporter ABCB6 | Q9NP58 | K562-ABCB6 porphyrin accumulation, flow cytometry, 1 h; stronger effect = lower value | fluorescence ratio to DMSO, % at 10 µM | actives 0.19% (n = 360,000) | AID 602162;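 active = fluorescence ratio to DMSO below 75%, the collection mean minus 3 SD; inconclusive = too few cells collected in the well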;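 note: signal is porphyrin accumulated inside mitochondria; 100% equals median channel fluorescence of DMSO control wells; lower ratio means ABCB6 inhibition with less porphyrin fluorescence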
Target sequence (Q9NP58 whole entry, looked up): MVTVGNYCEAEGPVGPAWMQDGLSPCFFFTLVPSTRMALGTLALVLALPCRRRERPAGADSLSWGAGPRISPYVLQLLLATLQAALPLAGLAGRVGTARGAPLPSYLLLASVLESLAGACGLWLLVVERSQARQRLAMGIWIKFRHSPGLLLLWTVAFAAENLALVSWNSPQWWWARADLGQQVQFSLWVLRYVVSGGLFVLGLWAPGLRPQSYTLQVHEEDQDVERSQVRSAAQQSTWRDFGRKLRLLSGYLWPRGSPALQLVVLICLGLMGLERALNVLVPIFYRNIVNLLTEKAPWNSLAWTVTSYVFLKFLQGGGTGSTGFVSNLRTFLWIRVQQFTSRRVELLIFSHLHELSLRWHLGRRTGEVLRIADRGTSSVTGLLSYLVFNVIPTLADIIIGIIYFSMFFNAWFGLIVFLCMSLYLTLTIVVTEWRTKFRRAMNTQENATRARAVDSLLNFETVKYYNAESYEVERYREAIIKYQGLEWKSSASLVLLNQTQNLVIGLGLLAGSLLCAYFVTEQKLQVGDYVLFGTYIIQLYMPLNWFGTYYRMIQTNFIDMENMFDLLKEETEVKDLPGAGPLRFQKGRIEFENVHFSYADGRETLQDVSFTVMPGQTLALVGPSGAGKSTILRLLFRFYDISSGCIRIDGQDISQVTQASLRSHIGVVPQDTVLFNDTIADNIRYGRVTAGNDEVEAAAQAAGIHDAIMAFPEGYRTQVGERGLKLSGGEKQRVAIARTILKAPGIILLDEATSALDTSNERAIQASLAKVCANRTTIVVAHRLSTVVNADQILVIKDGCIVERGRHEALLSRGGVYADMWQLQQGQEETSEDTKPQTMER
Myeloid diff CP1: myeloid differentiation induction; shares compounds with Myeloid diff 2; ER-HoxA9 myeloid progenitors, GFP/Mac1 double-positive flow; calls only; actives 2% (n = 2,300);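 active = share of green or green-and-red cells above 9 and 9% in run 1 or 4 and 3% in run 2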
GFP autofluor: counter-screen for myeloid differentiation promoters: compound fluorescence; actives 7.4% (n = 2,300); shares compounds with Myeloid diff 2; fluorescence response, % (no concentration beside the values); ER-HoxA9 myeloid progenitors, no estrogen, GFP autofluorescence flow cytometry; vehicle wells 0%, positive control 100%;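 active = over 5% cells positive for green fluorescent reporter, or over 2% positive for both it and APC stain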;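 note: range taken on the double positive population between DMSO and positive control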
* marks the source's active call; other numbers are inactive results; i = inactive; ? = inconclusive; nt = no result shown; + = active, no number. This is a sample that favours compounds with a hit; in the whole collection about 1.8% have one here.

SMILES	Exocytosis inh	Myeloid diff 2	ABCB6 inh MLPCN	Myeloid diff CP1	GFP autofluor
Cc1ccc2nc(-c3ccc(NS(C)(=O)=O)cc3)cc(-c3ccccc3)c2c1	6	i	101	nt	nt
Cc1cccc(NC(=O)c2ccc(NS(=O)(=O)c3cccc4cccnc34)cc2)c1	-3	i	98	i	0
CC(OC(=O)/C=C/c1ccccc1)C(=O)Nc1cccc(C#N)c1 (stereo unspecified)	5	i	101	nt	nt
Cc1cccc(C(=O)N[C@H](C(=O)Nc2cccc(S(=O)(=O)N3CCCC3)c2)C(C)C)c1	1	i	98	i	0
CC(C)OC(=O)CSc1nnc(Cc2ccccc2)n1C	-1	+	99	i	0
COc1cc2oc(=O)cc(-c3ccc(-c4ccc(C#N)cc4)cc3)c2c(OC)c1OC	-5	i	96	i	0
COc1ccccc1-c1nc(-c2ccc(C)nc2OC)no1	-4	i	95	nt	nt
COc1cccc(-c2nnc(SCC(=O)N3CCCC3=O)n2-c2ccccc2)c1	-2	i	100	nt	nt
Cc1cc(C)cc(N(C(=O)CNC(=O)c2cccs2)C(C(=O)NC2CCCC2)c2cccnc2)c1 (stereo unspecified)	-2	i	98	nt	nt
Cc1cc(=O)n(CNC(=O)c2ccccc2)c(=S)[nH]1	9	i	90	i	3
CC(C)NC(=O)CN1CCN(Cc2nc(C(c3ccccc3)c3ccccc3)no2)CC1	-4	i	99	nt	nt
Nc1ccc(NC(=O)c2ccccc2)c2c1C(=O)c1ccccc1C2=O	-3	i	131	i	0
Cc1cc(C)cc(NC(=O)[C@H](NC(=O)[C@@H]2Cc3ccccc3CN2)c2ccccc2)c1	22	i	98	nt	nt
CC1(C)CC(=O)C=C(Nc2ccc(C(=O)O)cc2)C1	0	+	96	i	0
COc1ccc(NC(=O)C2CCC(=O)N2)cc1 (stereo unspecified)	0	i	106	i	0
Nc1nc(-c2ccccc2)c(-c2ccccc2)n1N	-11	i	156	nt	nt
CCCc1nc(SCC(=O)Nc2cc(C)on2)c2ccccc2n1	1	i	99	nt	nt
Cc1cccc(NC(=S)N(C)C2CCCCC2)c1	-2	i	91	i	0
COC1=C(N)C(=O)c2nc(C)ccc2C1=O	-8	nt	89	nt	nt
Cc1c(NC(=O)C2CCCN2S(=O)(=O)c2cccc3nsnc23)cccc1C(=O)O (stereo unspecified)	1	+	100	i	0
CSc1nc(N)nc(SCC(=O)Nc2ccc(Cl)cc2)c1C#N	-2	i	99	i	0
CCC(C)(C)n1nnnc1C(c1cc2cccc(C)c2[nH]c1=O)N1CCCC1 (stereo unspecified)	-2	i	100	nt	nt
COc1ccc2nc(SCC(=O)NC(C)c3ccccc3)[nH]c2c1 (stereo unspecified)	1	i	93	nt	nt
Cc1cccc(-c2nnc(SC(C)C(=O)N3CCOCC3)o2)c1 (stereo unspecified)	-24	i	96	nt	nt
CCOC(=O)/C=C1\SCC(=O)N1CC(=O)NC(C)C	3	i	99	nt	nt
SMILES	Exocytosis inh	Myeloid diff 2	ABCB6 inh MLPCN	Myeloid diff CP1	GFP autofluor
CCCC(=O)NC(=S)Nc1ccc(N2CCOCC2)c(Cl)c1	-11	i	115	i	0
O=C(Cc1ccccc1)NN1C(=O)C2C(C1=O)C1C=CC2C12CC2 (stereo unspecified)	-2	i	103	nt	nt
O=C(N/N=C/c1ccncc1)c1cc([N+](=O)[O-])cc([N+](=O)[O-])c1O	1	i	101	i	0
CCOc1ccccc1NC(=O)C(c1ccccc1)N1CCN(C(=O)c2ccco2)CC1 (stereo unspecified)	6	i	100	nt	nt
CC(C)(C)S(=O)(=O)N1C[C@H]2CC/C=C\C/C=C\2[C@@H]1CCO	-1	i	93	nt	nt
NS(=O)(=O)c1cccc(NC(=O)Cn2nc(C(=O)O)c3ccccc3c2=O)c1	-10	i	95	nt	nt
CCN1CCN(CC(=O)N/N=C/c2ccc(F)cc2F)CC1	-2	i	101	nt	nt
O=C(NCCc1ccc(O)cc1)c1[nH]c(C(F)(F)F)nc1-c1ccccc1	-3	i	98	nt	nt
COc1ccc(OC)c(-c2cc(C(=O)Nc3c(C)nn(Cc4ccccc4Cl)c3C)no2)c1	0	i	95	nt	nt
COc1ccc(CN2c3c(Br)cccc3C(=O)CS2(=O)=O)cc1	2	+	97	i	0
CCN(C[C@H]1N[C@@](Cc2ccccc2)(C(=O)OC)[C@H]2C(=O)N(Cc3ccccc3)C(=O)[C@@H]12)C(=O)Nc1ccc(C)cc1	0	i	90	nt	nt
CCN(CCc1ccccc1)c1ccc2c(c1)C1CC2CCN1Cc1ccccc1 (stereo unspecified)	3	i	99	nt	nt
COc1ccccc1CNC(=O)COC(=O)CCN1C(=O)C2CC=CCC2C1=O (stereo unspecified)	4	i	102	nt	nt
Cc1ccc(OCC(=O)OC(C)CN2CCCCC2)cc1 (stereo unspecified)	-7	i	99	nt	nt
COc1ccccc1NC(=O)C(C)N(C)CC(=O)Nc1cccc2ccccc12 (stereo unspecified)	5	i	134	nt	nt
NS(=O)(=O)c1ccc(NC(=O)CCc2ccccc2)cc1	-2	i	103	i	0
CCOC(=O)c1c(SC)n(-c2ccccc2)c(=S)n(-c2ccccc2)c1=O	2	i	93	nt	nt
COCc1cc(C)nc(SCc2ccc(F)cc2)c1C#N	-11	i	98	nt	nt
Cn1ccc2c(N3CCCCCCC3)cc3c(c21)C1CCC3O1 (stereo unspecified)	-1	+	102	i	0
COc1ccc(C(C[N+](=O)[O-])c2c(C)cc3ccccn23)c(OC)c1 (stereo unspecified)	27	?	104	nt	nt
NC(=S)n1[nH]c(-c2ccc([N+](=O)[O-])cc2)c(N=Nc2ccc(Cl)cc2)c1=O	20	i	102	nt	nt
Oc1ccc(-c2cnc3c(Nc4cccc(OC(F)(F)C(F)F)c4)nccn23)cc1	1	+	89	i	0
Cc1cc(C)cc(NC(=S)NCC2CCCO2)c1 (stereo unspecified)	-3	i	96	i	0
C/C(=N\Nc1nnc(-c2ccccc2)c(-c2ccccc2)n1)c1cccc([N+](=O)[O-])c1	-4	i	104	nt	nt
COc1ccc(Cn2c(=S)[nH]c3ccsc3c2=O)cc1	-4	i	94	nt	nt
SMILES	Exocytosis inh	Myeloid diff 2	ABCB6 inh MLPCN	Myeloid diff CP1	GFP autofluor
Cc1ccc(C(=O)C[n+]2cccc3ccccc32)cc1	-3	+	716	i	1
COc1ccc(S(=O)(=O)Nc2ccc3c(c2)C(=O)N([C@@H](C)CO)C[C@@H](C)[C@H](CN(C)C(=O)CCCN(C)C)OCCCC[C@H](C)O3)cc1	-1	i	101	nt	nt
CCN(CC)c1ccc(/C=C(\C#N)C(N)=O)cc1	1	i	99	nt	nt
COc1ccc(OC)c(C=NNC(=O)c2ccccc2NS(=O)(=O)c2cccs2)c1	-2	+	121	i	2
COc1ccc(S(=O)(=O)N2CCOCC2)cc1NC(=O)CN1C(=O)NC2(CCCCC2C)C1=O (stereo unspecified)	-4	i	101	nt	nt
O=C1S/C(=C/c2ccc(N3CCOCC3)o2)C(=O)N1Cc1ccc(F)cc1	78*	i	154	i	31*
Cc1ccc(NC(=O)Nc2ccc3c(c2)OCO3)nc1	-4	i	94	nt	nt
